Measured values taken from PubChem BioAssay AID1159580 (chemical genetic matrix, 2015).
In all, about 5,500 compounds went through this assay and about 2,000 (36%) were called active. Not shown: some 18% with an inconclusive outcome. Cut-off read from the data, not from the text of the source: active = normalized growth mostly below about 0.91 (no sharp cut-off); inconclusive = no clear call, values can overlap the other calls; inactive = mostly above about 0.92. The list shows a part of the results.

Test: chemical genetic growth profiling, strain panel (AID 1159580);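 note: tested at 20 µM; growth read once vehicle control cultures reached saturation at 30 °C; 1 = growth at the plate median or of vehicle wells; lower values mean less growth of the strain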
Conditions: S. cerevisiae deletion strains, growth OD
[1] = locus YHR030C, strain SLT2, stronger effect = lower value
[2] = locus YHR079C, strain IRE1, stronger effect = lower value
[3] = locus YJL095W, strain BCK1, stronger effect = lower value
[4] = locus YJR066W, strain TOR1, stronger effect = lower value
[5] = locus YLR113W, strain HOG1, stronger effect = lower value
[6] = locus YNL183C, strain NPR1, stronger effect = lower value
[7] = locus YOR231W, strain MKK1, stronger effect = lower value
[8] = locus YPL256C, strain CLN2, stronger effect = lower value

Measured: normalized growth

CC1=CCCC2C1(C)CCC(C)C2(C)CC/C(C)=C/C[n+]1cn(C)c2c(N)ncnc21 (stereo not given)
active: locus YAL026C, strain drs2, stronger effect = lower value 0.838 | locus YDR137W, strain rgp1, stronger effect = lower value 1.17 [resistant] | locus YDR392W, strain spt3, stronger effect = lower value 0.452 | locus YER155C, strain BEM2 (second series), stronger effect = lower value 0.644 | locus YNL071W, strain lat1, stronger effect = lower value 0.863 | locus YOR290C, strain snf2, stronger effect = lower value 0.844
inactive: locus YAL021C, strain ccr4, stronger effect = lower value 0.944 | locus YAL030W, strain snc1, stronger effect = lower value 0.986 | locus YBL061C, strain skt5, stronger effect = lower value 1.01 | locus YBR009C, strain hhf1, stronger effect = lower value 0.928 | locus YBR023C, strain chs3, stronger effect = lower value 0.978 | locus YBR171W, strain sec66, stronger effect = lower value 0.977 | locus YBR231C, strain swc5, stronger effect = lower value 0.973 | locus YBR279W, strain paf1, stronger effect = lower value 0.96 | locus YCL011C, strain gbp2, stronger effect = lower value 0.943 | locus YCL016C, strain dcc1, stronger effect = lower value 0.932 | locus YCL069W, strain vba3, stronger effect = lower value 0.961 | locus YCR088W, strain abp1, stronger effect = lower value 0.991 | locus YDL005C, strain med2, stronger effect = lower value 0.984 | locus YDL040C, strain nat1, stronger effect = lower value 0.991 | locus YDR001C, strain nth1, stronger effect = lower value 0.976 | locus YDR069C, strain doa4, stronger effect = lower value 1.01 | locus YDR159W, strain sac3, stronger effect = lower value 1.06 | locus YDR195W, strain ref2 0.992 | locus YDR297W, strain sur2, stronger effect = lower value 0.996 | locus YDR334W, strain swr1, stronger effect = lower value 0.988 | locus YDR335W, strain msn5, stronger effect = lower value 0.955 | locus YEL003W, strain gim4, stronger effect = lower value 0.955 | locus YEL037C, strain rad23, stronger effect = lower value 0.987 | locus YEL061C, strain CIN8 (second series), stronger effect = lower value 0.976 | locus YER015W, strain faa2, stronger effect = lower value 0.963 | locus YER016W, strain bim1, stronger effect = lower value 0.994 | locus YER111C, strain swi4, stronger effect = lower value 0.984 | locus YFR010W, strain ubp6, stronger effect = lower value 0.996 | locus YGL167C, strain pmr1, stronger effect = lower value 0.976 | locus YGL173C, strain kem1, stronger effect = lower value 0.993 | locus YGL227W, strain vid30, stronger effect = lower value 0.985 | locus YGL240W, strain doc1, stronger effect = lower value 0.971 | locus YGL253W, strain hxk2, stronger effect = lower value 0.976 | locus YHR013C, strain ard1, stronger effect = lower value 0.917 | locus YHR027C, strain rpn1, stronger effect = lower value 1 | [1] 0.946 | [2] 0.951 | locus YHR142W, strain chs7, stronger effect = lower value 0.881 | locus YJL092W, strain hpr5, stronger effect = lower value 0.982 | locus YJL095W, strain BCK1 (second series), stronger effect = lower value 1.01 | [3] 0.971 | locus YJL115W, strain asf1, stronger effect = lower value 0.978 | locus YJL129C, strain trk1, stronger effect = lower value 1 | locus YJL154C, strain vps35, stronger effect = lower value 0.983 | locus YJL164C, strain tpk1, stronger effect = lower value 0.935 | locus YJL166W, strain qcr8, stronger effect = lower value 0.963 | locus YJL187C, strain SWE1, stronger effect = lower value 0.991 | [4] 0.94 | locus YKL160W, strain elf1, stronger effect = lower value 0.929 | locus YKR026C, strain gcn3, stronger effect = lower value 1.01 | locus YKR091W, strain srl3, stronger effect = lower value 0.977 | locus YLL001W, strain dnm1, stronger effect = lower value 0.908 | locus YLL026W, stronger effect = lower value 0.984 | locus YLL041C, strain sdh2, stronger effect = lower value 0.987 | locus YLR027C, strain aat2, stronger effect = lower value 0.986 | [5] 0.891 | locus YLR221C, strain rsa3, stronger effect = lower value 1.02 | locus YLR258W, strain gsy2, stronger effect = lower value 0.969 | locus YLR262C, strain YPT6 (second series), stronger effect = lower value 1.03 | locus YLR320W, strain mms22, stronger effect = lower value 1 | locus YLR342W, strain FKS1, stronger effect = lower value 0.919 | locus YLR357W, strain rsc2, stronger effect = lower value 0.929 | locus YLR370C, strain arc18, stronger effect = lower value 0.961 | locus YLR384C, strain iki3, stronger effect = lower value 0.995 | locus YML120C, strain ndi1, stronger effect = lower value 0.931 | locus YMR058W, strain fet3, stronger effect = lower value 0.982 | locus YMR125W, strain sto1, stronger effect = lower value 0.936 | locus YMR129W, stronger effect = lower value 0.995 | locus YMR205C, strain PFK2, stronger effect = lower value 0.925 | locus YMR231W, strain pep5, stronger effect = lower value 1.02 | [6] 0.968 | locus YNL209W, strain ssb2, stronger effect = lower value 0.932 | locus YNL248C, strain rpa49, stronger effect = lower value 0.98 | locus YNL322C, strain KRE1 (second series), stronger effect = lower value 0.996 | locus YNR049C, strain mso1, stronger effect = lower value 0.992 | locus YOR001W, strain rrp6, stronger effect = lower value 1.01 | locus YOR070C, strain gyp1, stronger effect = lower value 0.988 | locus YOR080W, strain dia2, stronger effect = lower value 1 | locus YOR083W, strain WHI5, stronger effect = lower value 0.908 | locus YOR106W, strain vam3, stronger effect = lower value 0.883 | [7] 0.937 | locus YOR265W, strain rbl2, stronger effect = lower value 0.981 | locus YOR270C, strain vph1, stronger effect = lower value 0.95 | locus YPL051W, strain arl3, stronger effect = lower value 0.942 | locus YPL078C, strain atp4, stronger effect = lower value 0.896 | locus YPL106C, strain sse1, stronger effect = lower value 0.973 | locus YPL240C, strain hsp82, stronger effect = lower value 0.996 | [8] 0.939

CNCCCC1c2ccccc2C=Cc2ccccc21
inactive: locus YAL013W, strain DEP1, stronger effect = lower value 0.989 | locus YAL040C, strain CLN3, stronger effect = lower value 1.08 | locus YCL061C, strain MRC1 (second series), stronger effect = lower value 1 | locus YDR363W, strain ESC2, stronger effect = lower value 1.03 | locus YER002W, strain NOP16, stronger effect = lower value 1.01 | [1] 0.974 | [2] 0.965 | [3] 0.959 | [4] 0.954 | locus YJR075W, strain HOC1, stronger effect = lower value 0.985 | [5] 0.956 | locus YMR307W, strain GAS1, stronger effect = lower value 1 | locus YNL153C, strain GIM3, stronger effect = lower value 1.02 | locus YNL175C, strain NOP13, stronger effect = lower value 1.01 | [6] 0.924 | locus YNL197C, strain WHI3, stronger effect = lower value 1.02 | locus YNL224C, strain SQS1, stronger effect = lower value 1.06 | locus YOR083W, strain WHI5 (second series), stronger effect = lower value 1.04 | [7] 0.976 | locus YPL055C, strain LGE1, stronger effect = lower value 1 | [8] 0.945
